These results are taken from PubChem BioAssay AID1460 (National Center for Advancing Translational Sciences (NCATS), 2008).

Where “and” joins values, the source holds several entries; their conditions need not be identical. Equal values may be shown once. About 5,800 (2.1%) of roughly 270,000 compounds were called active. About 16% were inconclusive and are not listed. Only a selection was taken, and actives are over-represented in it overall. Values without a mark were called inactive. Calls follow the shape of the dose curve; as a rule, active = well fitted inhibition curve with a large enough effect; inconclusive = small, poorly fitted or top-dose-only effect; inactive = flat fitted curve, though single readings scatter.
% is scaled to controls: 0 for no effect and ±100 for the full control effect; potency is read from the fitted curve at half-maximal effect.

Microtubule-associated protein tau (Homo sapiens), sequence (P10636 561-689 P618L limits assumed): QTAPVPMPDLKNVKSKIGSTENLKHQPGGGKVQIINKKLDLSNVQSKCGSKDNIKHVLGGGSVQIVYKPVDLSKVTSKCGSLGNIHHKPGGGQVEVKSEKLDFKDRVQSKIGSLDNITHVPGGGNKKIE

This assay concerns the target Microtubule-associated protein tau (Homo sapiens) (UniProt P10636). In words: qHTS for Inhibitors of Tau Fibril Formation, Thioflavin T Binding. Also: nearly all actives have a fitted effect of over 55% in size. The conditions noted are these: recombinant tau K18 P301L, heparin-induced fibrillization, ThT fluorescence; series mostly up to 57.4 µM; activity, negative = inhibition: at the top concentration. The method in brief:
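Fibril formation assay: tau K18 P301L at 15 uM with trace Alexa 594 label, heparin inducer 20 uM, pH 7 sodium acetate buffer, 37 C for 6 hr; endpoint ThT signal.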
For orientation: Quantitative high-throughput screening tests each substance at several concentrations.
For `O=C(c1ccncc1)c1ccc([N+](=O)[O-])cc1`, the “activity, negative = inhibition” value was 0.754%.

In the case of `COc1cc(OC)c(NC(=O)c2nc(-c3ccncc3)no2)cc1Cl`, the “activity, negative = inhibition” value was 15.5%. On to `Cc1c2cnn(-c3ccccc3)c(=O)c2c(C)n1C(C)C(=O)Nc1ccc(Br)cc1F` (stereo not drawn), for which the “activity, negative = inhibition” value was -2.01%. `CCn1cc(C(=O)NCc2ccc(C)cc2)c(=O)c2cc(S(=O)(=O)N3CCc4ccccc4C3)ccc21`: the “activity, negative = inhibition” value is 8.86%. On the same count and under the same terms, as for `Cc1ccc(NC(=O)Cn2cnc3nc4c(cc3c2=O)CCCC4)cc1Cl`, the figure is 6.45%. Turning to `Cc1ccc2cccc(NC(=O)C(C)Oc3ccc(C)c(C)c3)c2n1` (stereo not drawn), the “activity, negative = inhibition” value was 6.23%. Same read-out and setting: as for `O=C(CSc1nc2ccccc2s1)Nc1ccc(C(=O)O)cc1`, the figure is -2.11%.

On to `Cc1ccc(-c2csc(NC(=O)c3cnccn3)n2)cc1C`, for which the “activity, negative = inhibition” value is -7.61%. Same read-out and setting: as for `O=C(COC(=O)Cc1ccc(F)cc1)Nc1cc(S(=O)(=O)N2CCOCC2)ccc1N1CCCC1`, the figure is 3.5%; as for `Cc1ccc(-c2csc(NC(=O)c3cccs3)n2)cc1`, -12.4%; as for `COc1cccc(NC(=O)c2ccc3nc(CCc4ccccc4)oc3c2)c1`, -15.7%. Still for that read-out and setting: as for `COC(=O)c1[nH]c2ccccc2c1NS(=O)(=O)c1ccc(OC)cc1OC`, the figure is -2.82%; as for `Cc1ccc(-n2c(SCC(=O)Nc3cccc(F)c3)nc3c(oc4ccccc43)c2=O)cc1C`, 5.17%.

Turning to `CCOC(=O)c1c(N)sc(C(C)=O)c1C`, the “activity, negative = inhibition” value is -16.5%.

Take `CCN1CCN(c2cc(C)c3cc(NC(=O)c4cc(Cl)ccc4OC)ccc3n2)CC1`: the Potency was 14.1 µM (active). With `O=c1[nH]c2ccccc2n2c(-c3ccccc3)nnc12`, the Potency was 10 µM (active). Regarding `O=C(Cn1c[n+](CC(=O)c2ccc([N+](=O)[O-])cc2)cn1)c1ccc([N+](=O)[O-])cc1`, the Potency was 12.6 µM (active) and 20 µM (active). As for `CNC(=O)c1ccc(-c2nc(CN3CCc4ccccc43)c(C)o2)cc1`, the “activity, negative = inhibition” value is -12.5%. For the compound `Cc1cccc(C(=O)NNC(=O)c2cccc([N+](=O)[O-])c2)c1`, the “activity, negative = inhibition” value is -1.12%. For `C=CCNc1scc(-c2ccccc2)[n+]1CC=C`, the “activity, negative = inhibition” value is -6.04%. On to `Cc1ccc(NC(=O)Nc2ccccc2)c(Br)c1`, for which the “activity, negative = inhibition” value is 0.764%.

`Cc1ccc(NC(=O)Cn2nnc3sc4c(c3c2=O)CCC(C)C4)cc1` (stereo not drawn): the “activity, negative = inhibition” value is -3.78%. In the case of `Cc1cccc(COc2ccccc2/C=N/Nc2ccc([N+](=O)[O-])cc2)c1`, the Potency was 3.16 µM (active). Turning to `Cc1ccc(-n2c(SCC(=O)c3ccccc3)nc3c([nH]c4ccccc43)c2=O)cc1`, the “activity, negative = inhibition” value was 11%.

In the case of `COc1ccccc1CSc1ncc(-c2ccc([N+](=O)[O-])cc2)[nH]1`, the Potency was 14.1 µM (active). As for `COc1ccccc1OCCNC(=O)c1cc([N+](=O)[O-])cc([N+](=O)[O-])c1`, the “activity, negative = inhibition” value was 1.4%. In the case of `Cc1nc2ccccc2nc(=O)c1NNc1ccc([N+](=O)[O-])cc1`, the Potency is 11.2 µM (active). Take `Cc1ccc(CNC(=O)CCc2c(C)nn(-c3ccc(N4CCCC4)nn3)c2C)cc1`: the “activity, negative = inhibition” value was -9.71%. For the compound `Cc1cc(C=O)c(C)n1-c1ccc(NC2CCCCC2)c([N+](=O)[O-])c1`, the Potency is 14.1 µM (active). As to `COc1ccc(OC)c(NC(=O)CSC2=Nc3ccccc3C3=NC(CC(=O)NCCc4ccccc4)C(=O)N23)c1` (stereo not drawn), the “activity, negative = inhibition” value is -3.76%. As to `CCN(CC)c1ccc(NC(=O)CN2CCN(CC(=O)Nc3ccc(Cl)cc3)CC2)cc1`, the “activity, negative = inhibition” value was -12.7%. As to `CCOC(=O)c1c(C)[nH]c(C)c1S(=O)(=O)NCC(=O)NCc1cccc(C)c1`, the “activity, negative = inhibition” value is 3.96%. On the same count and under the same terms, as for `CSc1nc(=O)c2c(n1C)NC(=O)CC2c1ccccc1OC(C)C` (stereo not drawn), the figure is 5.27%. On to `CCC1=Nc2cc(C(=O)NCCCOC(C)C)ccc2Sc2ccc(C)cc21`, for which the “activity, negative = inhibition” value is 2.21%. With `CC(C)NC(=O)C(=O)N/N=C/c1ccco1`, the “activity, negative = inhibition” value was -18.5%. The same measure, in the same setting: in the case of `CCn1c2ccccc2c2nnc(N3CCN(c4cc(C)ccc4C)CC3)nc21` it was -1.08%; in that of `CNc1ccc(-c2nc(-c3ccco3)no2)cc1[N+](=O)[O-]`, 3.41%.

Take `Cc1ccc(NC(=O)c2c(NC(=O)CCC(=O)O)sc3c2CCCCC3)cc1`: the Potency is 25.1 µM (active). As for `O=C(NCc1cccnc1)C(=O)NCC(c1cccnc1)N1CCN(c2ccccc2)CC1` (stereo not drawn), the “activity, negative = inhibition” value is -1.85%.

As for `c1ccc(-c2oc3ncnc(N4CCOCC4)c3c2-c2ccccc2)cc1`, the “activity, negative = inhibition” value is -4.32%. On the same count and under the same terms, as for `CCc1ccc(S(=O)(=O)n2ccnc2)cc1`, the figure is 13%; as for `CCCCOc1ccc(Cn2c(=O)oc3ccc(C)cc32)cc1OC`, -3.17%; as for `Cc1ccc(-c2nnc(SCc3ccccc3C)o2)cc1`, -7.49%. On to `Cc1[nH][nH]c(=O)c1C(c1ccc(-c2ccc(Cl)cc2)o1)c1c(C)[nH][nH]c1=O`, for which the Potency was 7.08 µM (active). As to `Cc1ccc(N2NC(=O)/C(=C/C=C/c3ccco3)C2=O)cc1C`, the Potency was 10 µM (active).

`O=C(Cn1c(-c2cccs2)cc2ccccc21)NCCc1ccc(Cl)cc1`: the “activity, negative = inhibition” value is 1.45%. Consider `Cc1ccc(Cl)cc1NC(=O)Cc1ccc(-n2c(C)nc3cccnc32)cc1`, for which the “activity, negative = inhibition” value is -0.615%. As for `CCOC(=O)N1CCN(CC(=O)Nc2cc(C)nn2-c2nc3ccccc3s2)CC1`, the “activity, negative = inhibition” value is -20.1%. On to `Cc1cc(OC(C)C(=O)Nc2sc3c(c2C(N)=O)CCCC3)ccc1Cl` (stereo not drawn), for which the “activity, negative = inhibition” value is -10.9%. With `CCCNC(=O)C1CCN(c2nc3ccc(C)cc3[nH]2)CC1`, the “activity, negative = inhibition” value was -0.761%. On the same count and under the same terms, in the case of `COCCN(Cc1ccco1)C(=O)Cn1ncc2c([nH]c3ccccc32)c1=O` it was 4.47%. For `CCSC1=C(C#N)C(=O)n2c1cc1c2CCCC1`, the Potency is 25.1 µM (active). Consider `O=C(NCc1ccccc1Cl)c1cccn1-c1nnc(N2CCCCC2)s1`, for which the “activity, negative = inhibition” value was -3.55%.

On to `N#C/C(=C\c1ccccc1C(F)(F)F)C(=O)Nc1ccccc1F`, for which the “activity, negative = inhibition” value is -2.13%. For `O=C(CN1C2=NCCN2c2ccccc21)c1cccs1`, the “activity, negative = inhibition” value was 2.91%.

`COc1cc2nc(SCc3ccc(F)cc3)n3nc(CCn4c(C)nc5ccccc54)nc3c2cc1OC`: the “activity, negative = inhibition” value was -12.9%. `CCN(CC)S(=O)(=O)c1ccc(C(=O)N=c2sc3cccc(OC)c3n2C)cc1`: the “activity, negative = inhibition” value is 2.64%. Take `Cc1cc(-c2ccc(/C=N/n3cnnc3)o2)c([N+](=O)[O-])cc1C`: the “activity, negative = inhibition” value was 5.29%.
